Experimental data published in PubChem BioAssay (NCI).
Compounds without any hit were thinned out: in the full panel of roughly 79,000, 15% have a hit. Calls of active or inactive are those of the source. No stated cut-off is given here; in the data, active means growth inhibition above about 70%; inactive means the rest.

Legend:
[1] = NCI Yeast Anticancer Drug Screen. Data for the rad52 strain (AID 147);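 further: 0% = growth of vehicle-treated control cultures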; conditions: S. cerevisiae rad52 mutant growth inhibition, hits give high values
How it was run: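 Here a repair-compromised yeast strain receives each compound; its growth is then quantified and normalised to vehicle-only controls.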

[2] = NCI Yeast Anticancer Drug Screen. Data for the wt1 strain (AID 149);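 further: 0% = growth of vehicle-treated wt1 cultures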; conditions: S. cerevisiae wt1 strain (SPY 50644) growth inhibition, hits give high values
How it was run: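 Measured: growth of wt1 yeast under compound versus vehicle treatment, reported as inhibition.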

[3] = NCI Yeast Anticancer Drug Screen. Data for the rad50EPP+ strain (AID 151);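 further: 0% = growth of vehicle-treated control cultures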; conditions: S. cerevisiae rad50 mutant strain, hits give high values
How it was run: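 Read-out is yeast growth inhibition relative to vehicle; cells used were the rad50EPP+ strain.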

[4] = NCI Yeast Anticancer Drug Screen. Data for the mgt1 strain (AID 153); conditions: S. cerevisiae mgt1 mutant growth inhibition, hits give high values
How it was run: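 Measured: inhibition of mgt1 yeast growth by compound, normalized to vehicle-treated cultures.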

[5] = NCI Yeast Anticancer Drug Screen. Data for the rad50 strain (AID 155);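 further: 0% = growth of vehicle-only cultures of the same strain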; conditions: S. cerevisiae rad50 strain growth inhibition, hits give high values
How it was run: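 Growth of the mutant yeast was measured after compound exposure and referenced to vehicle-treated cultures.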

[6] = NCI Yeast Anticancer Drug Screen. Data for the mec2-1 strain (AID 157); conditions: S. cerevisiae mec2-1 strain, hits give high values
How it was run: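 Using mec2-1 yeast: add compound, measure growth, express inhibition versus vehicle-treated cultures.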

[7] = NCI Yeast Anticancer Drug Screen. Data for the rad14 strain (AID 159);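 further: 0% = growth of vehicle-treated control cultures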; conditions: S. cerevisiae rad14 strain growth inhibition, hits give high values
How it was run: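 Here, inhibition of yeast growth was measured after compound exposure, using a strain with a genetic defect in DNA damage repair and vehicle-treated cultures as the reference.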

[8] = NCI Yeast Anticancer Drug Screen. Data for the sgs1 mgt1 strain (AID 161);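 further: 0% = growth of cultures given vehicle only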; conditions: S. cerevisiae sgs1 mgt1 strain, hits give high values
How it was run: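 Growth of a repair-deficient yeast mutant was monitored after compound treatment and expressed as inhibition relative to vehicle-treated cultures.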

[9] = NCI Yeast Anticancer Drug Screen. Data for the CLN2oe strain (AID 163);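 further: 0% = growth of vehicle-only control cultures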; conditions: S. cerevisiae CLN2oe strain, hits give high values
How it was run: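 Whole-cell yeast growth assay. A strain engineered for altered cell-cycle control received compound, and inhibition relative to vehicle-treated cultures was recorded.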

[10] = NCI Yeast Anticancer Drug Screen. Data for the cln2 rad14 strain (AID 165);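 further: 0% = growth equal to vehicle treated cultures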; conditions: S. cerevisiae cln2 rad14 strain, hits give high values
How it was run: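 Yeast strain cln2 rad14, bearing defects in cell cycle control and DNA repair, serves as the test system; values reflect growth inhibition compared with vehicle.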

[11] = NCI Yeast Anticancer Drug Screen. Data for the bub3 strain (AID 167); conditions: S. cerevisiae bub3 mutant strain, hits give high values
How it was run: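 Whole-cell yeast assay. The mutant strain was incubated with compounds, and growth inhibition was determined by comparison with vehicle-treated cells.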

[12] = NCI Yeast Anticancer Drug Screen. Data for the wt2 strain (AID 169);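 further: 0% = growth of vehicle-treated yeast cultures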; conditions: S. cerevisiae wt2 strain growth inhibition, hits give high values
How it was run: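 Treated yeast vs. vehicle-treated yeast: growth inhibition determined.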

[13] = NCI Yeast Anticancer Drug Screen. Data for the mlh1 strain (AID 171);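 further: 0% = growth of vehicle-treated control cultures of the same strain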; conditions: S. cerevisiae mlh1 strain growth inhibition, hits give high values
How it was run: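 A yeast strain with a defined genetic lesion serves as the test organism. Cultures receive compound or vehicle, and growth is measured.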

[14] = NCI Yeast Anticancer Drug Screen. Data for the sgs1 strain (AID 173);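 further: 0% = growth of vehicle-only control cultures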; conditions: S. cerevisiae sgs1 mutant, hits give high values
How it was run: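 A genetically defined yeast mutant is incubated with the test compound, and its growth is compared to that of the same strain given vehicle.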

[15] = NCI Yeast Anticancer Drug Screen. Data for the mlh1 rad18 strain (AID 175); conditions: S. cerevisiae mlh1 rad18 strain growth inhibition, hits give high values
How it was run: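 Steps: expose repair-defective yeast to compound; measure growth; express inhibition against vehicle-treated controls.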

[16] = NCI Yeast Anticancer Drug Screen. Data for the rad18 strain (AID 177); conditions: S. cerevisiae rad18 mutant growth inhibition, hits give high values
How it was run: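 Measured value is growth inhibition of a yeast strain bearing a DNA repair alteration, referenced to vehicle-treated cells.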

[17] = at 5.0 µM (retest, dose inferred, filed as 0.5)
[18] = at 50.0 µM (retest, dose inferred, filed as 5.0)

Measured: growth inhibition

CCc1cc(O)c(Cl)c(C)c1Cl
inactive: [1]; at 1.2 µM -5% | [1]; at 3.7 µM 6% | [1]; at 11.0 µM -8% | [1]; at 33.0 µM 14% | [2]; at 1.2 µM 7% | [2]; at 3.7 µM 21% | [2]; at 11.0 µM 14% | [2]; at 33.0 µM 20% | [3]; at 1.2 µM -12% | [3]; at 3.7 µM 0% | [3]; at 11.0 µM -13% | [3]; at 33.0 µM 40% | [4]; at 1.2 µM 14% | [4]; at 3.7 µM 3% | [4]; at 11.0 µM 28% | [5]; at 1.2 µM -29% | [5]; at 3.7 µM -19% | [5]; [17] 42% | [5]; at 11.0 µM -31% | [5]; at 33.0 µM 43% | [5]; at 50.0 µM 29.6% | [6]; at 1.2 µM -8% | [6]; at 3.7 µM -5% | [6]; [17] 44% | [6]; at 11.0 µM -13% | [6]; at 33.0 µM 3% | [6]; at 50.0 µM 34.9% | [7]; at 1.2 µM 9% | [7]; at 3.7 µM -5% | [7]; at 11.0 µM -8% | [7]; at 33.0 µM 34% | [8]; [17] -9% | [8]; [18] 33% | [8]; at 50.0 µM 45.5% | [9]; at 1.2 µM 18% | [9]; at 3.7 µM -21% | [9]; at 11.0 µM 1% | [9]; at 33.0 µM 28% | [10]; [17] 46% | [10]; at 50.0 µM 35% | [11]; at 1.2 µM -11% | [11]; at 3.7 µM 11% | [11]; [17] 21% | [11]; at 11.0 µM 5% | [11]; at 33.0 µM 31% | [11]; [18] 49% | [11]; at 50.0 µM 69.5% | [12]; at 1.2 µM -33% | [12]; at 3.7 µM -29% | [12]; at 11.0 µM -25% | [12]; at 33.0 µM 20% | [13]; at 1.2 µM 18% | [13]; at 3.7 µM 5% | [13]; at 11.0 µM 17% | [13]; at 33.0 µM 40% | [14]; at 1.2 µM -4% | [14]; at 3.7 µM 6% | [14]; at 11.0 µM 1% | [14]; at 33.0 µM 44% | [15]; [17] 48% | [15]; at 50.0 µM 13.9% | [16]; at 1.2 µM -14% | [16]; at 3.7 µM -30% | [16]; at 11.0 µM -40% | [16]; at 33.0 µM -27% | [16]; at 100.0 µM 63%
active: [1]; at 100.0 µM 75% | [2]; at 100.0 µM 87% | [3]; at 100.0 µM 90% | [4]; at 33.0 µM 73% | [4]; at 100.0 µM 96% | [5]; [18] 77% | [5]; at 100.0 µM 97% | [6]; [18] 86% | [6]; at 100.0 µM 73% | [7]; at 100.0 µM 90% | [9]; at 100.0 µM 71% | [10]; [18] 70% | [11]; at 100.0 µM 85% | [12]; at 100.0 µM 90% | [13]; at 100.0 µM 81% | [14]; at 100.0 µM 92% | [15]; [18] 93%

CC1CC(C)(C)CC(OCCN2CCCCC2)(c2ccccc2)C1 (stereo unspecified)
active: [1]; at 100.0 µM 84% | [4]; at 100.0 µM 83% | [5]; [18] 89% | [5]; at 50.0 µM 87.8% | [5]; at 100.0 µM 82% | [7]; at 100.0 µM 99% | [8]; [18] 79% | [8]; at 50.0 µM 83.5% | [9]; at 100.0 µM 87% | [11]; [18] 74% | [11]; at 50.0 µM 78.8% | [11]; at 100.0 µM 75% | [12]; at 100.0 µM 80% | [13]; at 100.0 µM 87% | [14]; at 100.0 µM 95% | [15]; [18] 79% | [15]; at 50.0 µM 84.8% | [16]; at 100.0 µM 91%
inactive: [1]; at 1.2 µM -1% | [1]; at 3.7 µM 8% | [1]; at 11.0 µM 15% | [1]; at 33.0 µM 25% | [2]; at 1.2 µM 2% | [2]; at 3.7 µM 5% | [2]; at 11.0 µM 12% | [2]; at 33.0 µM 14% | [2]; at 100.0 µM 32% | [3]; at 1.2 µM -5% | [3]; at 3.7 µM 1% | [3]; at 11.0 µM -3% | [3]; at 33.0 µM -3% | [3]; at 100.0 µM -2% | [4]; at 1.2 µM 0% | [4]; at 3.7 µM 2% | [4]; at 11.0 µM 10% | [4]; at 33.0 µM 32% | [5]; at 1.2 µM 3% | [5]; at 3.7 µM 8% | [5]; [17] 28% | [5]; at 11.0 µM 19% | [5]; at 33.0 µM 25% | [6]; at 1.2 µM 0% | [6]; at 3.7 µM 3% | [6]; [17] 4% | [6]; at 11.0 µM 10% | [6]; at 33.0 µM 11% | [6]; [18] 10% | [6]; at 50.0 µM 36.3% | [6]; at 100.0 µM 54% | [7]; at 1.2 µM 7% | [7]; at 3.7 µM 21% | [7]; at 11.0 µM 37% | [7]; at 33.0 µM 62% | [8]; [17] 4% | [9]; at 1.2 µM 2% | [9]; at 3.7 µM 7% | [9]; at 11.0 µM 20% | [9]; at 33.0 µM 50% | [10]; [17] -1% | [10]; [18] 26% | [10]; at 50.0 µM 52.2% | [11]; at 1.2 µM -3% | [11]; at 3.7 µM 4% | [11]; [17] -16% | [11]; at 11.0 µM 17% | [11]; at 33.0 µM 52% | [12]; at 1.2 µM 0% | [12]; at 3.7 µM 5% | [12]; at 11.0 µM 21% | [12]; at 33.0 µM 32% | [13]; at 1.2 µM 1% | [13]; at 3.7 µM 5% | [13]; at 11.0 µM 17% | [13]; at 33.0 µM 15% | [14]; at 1.2 µM 3% | [14]; at 3.7 µM 12% | [14]; at 11.0 µM 40% | [14]; at 33.0 µM 63% | [15]; [17] 7% | [16]; at 1.2 µM -3% | [16]; at 3.7 µM 11% | [16]; at 11.0 µM 30% | [16]; at 33.0 µM 55%
